This is an account of results in PubChem BioAssay (NCI).

Common to all, as to assay: NCI-60 one-dose screen, 48 h (100 = growth as untreated, 0 = no growth, -100 = all killed)
Conditions in all cases: 10 µM unless noted

Experiment [1] deals with DU-145 prostate.
Experiment [2] relates to K-562 leukemia.
Experiment [3] has as its system MALME-3M melanoma.
For experiment [4], the system named is MDA-MB-231 breast.
For experiment [5], the system named is RXF 393 renal.
In experiment [6] the test system is SF-268 CNS.
In experiment [7] the test system is SF-295 CNS.
For experiment [8], the system named is SF-539 CNS.
Experiment [9] deals with UACC-257 melanoma.
The test system of experiment [10] is M14 melanoma.
The subject of experiment [11] is HCT-15 colon.
In experiment [12] the test system is HT29 colon.
Experiment [13] concerns SNB-75 CNS.
Experiment [14] deals with SNB-19 CNS.
The test system of experiment [15] is U251 CNS.
Experiment [16] deals with PC-3 prostate.
Experiment [17] deals with SK-MEL-5 melanoma.
The subject of experiment [18] is UACC-62 melanoma.
In experiment [19] the test system is LOX IMVI melanoma.
Experiment [20] has as its system SK-MEL-28 melanoma.

The panel holds about 83,000 compounds, 20% with a hit somewhere; the sample as a whole holds those more often.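 Single-concentration screen, 48 h exposure, 96-well plates. Endpoint: percent growth. Below 10 = active.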 Unmarked numbers belong to inactive results. Activity calls are given as the source filed them.

As for `COc1ccc(-c2nn(C(=O)NCCN(C)C)cc2-c2ccncc2)cc1Cl`, the growth in [1] was 77.6%; in [2] it was 16.5%; in experiment [3] it was 53.8%; in [4] it was 54.5%; in [5] it was 44.6%; in [6], 44.8%. In addition, the growth in experiment [7] is 24%; in experiment [8], 25.6%; in experiment [9], 64.4%; in experiment [10], 45.8%; in [11] it was 33.5%; in experiment [12] it was 15.3%. In addition, the growth is -20% (active) in [13]; 54.8% in experiment [14]; 31.1% in experiment [15]; 63.5% in experiment [16]; 20.5% in experiment [17]; 34.6% in experiment [18]. For the same compound, the growth in [19] is 25.6%; in experiment [20], 39.4%.
On to `O=C(Nc1cccc(C2=NCCN2)c1)c1ccc(N=Nc2ccc(C(=O)Nc3cccc(C4=NCCN4)c3)cc2)cc1`, for which the growth is 59.1% in experiment [1]; 51.8% in experiment [2]; 29.7% in experiment [3]; 73.1% in experiment [4]; 105% in experiment [5]; 54.2% in experiment [6]. The growth in experiment [7] is 82.4%; in [8], 74%; in experiment [9], 55.4%; in [10], 64.9%; in experiment [11], 82.2%; in experiment [12] it was 71.8%. The growth in experiment [13] is 48.7%; in experiment [14], 53.2%; in experiment [15], 16.5%; in [16], 63.4%; in experiment [17], 80.4%; in experiment [18], 68.4%. Further, the growth in experiment [19] is 75.8%; in experiment [20] it was 59.3%.
On to `Cc1c2c(cc3c1[nH]c1ccccc13)C=NCC2`, for which the growth in [1] is 94.9%; in experiment [2] it was 62.3%; in [3], 103%; in [4], 90.4%; in experiment [5], 84.9%; in [6], 95.5%. In addition, the growth is 92.4% in experiment [7]; 92.8% in experiment [8]; 106% in [9]; 91% in experiment [10]; 95.1% in experiment [11]; 61.2% in experiment [12]. In addition, the growth is 84% in [13]; 93.4% in [14]; 92.5% in experiment [15]; 91% in [16]; 88.1% in experiment [17]; 107% in experiment [18]. For the same compound, the growth in experiment [19] is 87.4%; in experiment [20] it was 118%.
As for `O/N=C1\c2ccccc2-c2ccc(Br)cc21`, the growth was 110% in experiment [1]; 98.7% in experiment [2]; 103% in experiment [3]; 107% in experiment [4]; 116% in experiment [5]; 102% in experiment [6]. The growth in experiment [7] was 99.2%; in experiment [8], 97.8%; in [9], 106%; in experiment [10], 129%; in experiment [11], 102%; in experiment [12], 101%. In addition, the growth was 107% in [13]; 104% in experiment [14]; 104% in experiment [15]; 101% in experiment [16]; 104% in experiment [17]; 105% in [18]. Also, the growth in [19] is 105%; in experiment [20], 118%.
For the compound `Nc1c(C(=O)Nc2cccc(Cl)c2)sc2nc3c(cc12)C(=O)CCC3`, the growth in experiment [1] was 11.6%; in experiment [2], 22.8%; in [3], 49.7%; in experiment [4] it was 43.9%; in [5] it was 25.9%; in experiment [6], 63.1%. Moreover, the growth in experiment [7] was -20.2% (active); in [8] it was 27.3%; in experiment [9] it was 68.9%; in [10] it was 26.9%; in [11], 32.4%; in [12], 23.9%. Also, the growth is 25.9% in experiment [13]; 38.2% in [14]; 46.4% in experiment [15]; 29.1% in [16]; 27.2% in experiment [17]; 43.7% in [18]. Also, the growth in experiment [19] was 46.1%; in experiment [20] it was 51.4%.
For `CS(=O)(=O)c1ccc(C(=O)N2N=C(c3ccccc3)CC2c2ccc3c(c2)OCO3)cc1` (stereo not given), the growth was 97.4% in [1]; 59.9% in [2]; 104% in experiment [3]; 96.2% in experiment [4]; 98.4% in [5]; 95.2% in experiment [6]. Also, the growth in experiment [7] was 100%; in experiment [8], 103%; in [9] it was 79.2%; in experiment [10] it was 95.7%; in [11] it was 85.7%; in experiment [12], 104%. Further, the growth was 88.2% in [13]; 103% in experiment [14]; 91.4% in experiment [15]; 85.1% in experiment [16]; 101% in experiment [17]; 96.4% in experiment [18]. The growth in [19] is 95.5%; in experiment [20], 106%.
Consider `COc1cc([N+](=O)[O-])cc(OC)c1OC`, for which the growth is 115% in [1]; 101% in [2]; 97.8% in experiment [3]; 112% in experiment [4]; 124% in experiment [5]; 110% in experiment [6]. The growth in experiment [7] was 110%; in experiment [8] it was 114%; in [9] it was 114%; in experiment [10] it was 108%; in experiment [11], 107%; in experiment [12] it was 96%. Besides, the growth was 92.2% in experiment [13]; 114% in experiment [14]; 106% in [15]; 94.9% in [16]; 113% in experiment [17]; 101% in experiment [18]. For the same compound, the growth in experiment [19] was 100%; in [20], 104%.
Regarding `c1ccc2oc(-c3cnc4nonc4n3)cc2c1`, the growth was 114% in experiment [1]; 103% in experiment [2]; 105% in experiment [3]; 87.9% in experiment [4]; 112% in experiment [5]; 99.7% in experiment [6]. The growth in [7] was 103%; in experiment [8], 101%; in experiment [9] it was 99.2%; in [10] it was 106%; in experiment [11], 107%; in experiment [12], 96.3%. Moreover, the growth in experiment [13] was 76.6%; in experiment [14], 88.8%; in experiment [15], 103%; in experiment [16] it was 92.7%; in experiment [17] it was 98.4%; in [18], 79.6%. For the same compound, the growth was 94.6% in experiment [19] and 120% in [20].
